According to PubChem BioAssay (NCI):
About 83,000 compounds went through this panel and 20% of them were active in at least one assay; those are over-represented in the sample as a whole.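 Step 1: grow cells in 96-well plates. Step 2: add test compound at a single concentration. Step 3: incubate 48 h. Step 4: record percent growth.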 Activity calls are given as the source filed them.

These compounds were tested on ACHN renal (assay: NCI-60 one-dose screen, 48 h (100 = growth as untreated, 0 = no growth, -100 = all killed)). Settings: 10 µM.
Procedure: Growth inhibition of the ACHN human tumor cell line is measured as a screen for anti-cancer activity. Cells are grown in 96 well plates and exposed to the test compound for 48 hours. Compounds are tested at a single concentration, which is 10^-5 M for most compounds. The reported endpoint is percent growth (GI% or GIPRCNT), where numbers from 0 - 100% represent growth inhibition, and numbers from -100% - 0 represent cell death. For example, a value of 40 represents 60% growth inhibition. A value of 0 means no net growth occurred over the course of the experiment. A value of -40 indicates 40% of cells at the beginning of the experiment died by the end of the experiment. A value of -100 means all cells are dead at the end of the experiment.
NCI-60 Human Tumor Cell Lines Screen was performed using the standard one-dose NCI protocol, which is described in more detail at https://dtp.cancer.gov/discovery_development/nci-60/default.htm.
Compounds with GIPRCNT values below 10 were considered active. Activity score was based on GIPRCNT using the following formula: […]
Score is 0 for GIPRCNT values of 100 or above, 50 for GIPRCNT values of 0, and 100 for GIPRCNT values of -100.
`COC(=O)[C@]12CC[C@@H](C)[C@H](C)[C@@H]1C1=CC[C@@H]3[C@@]4(C)C[C@@H](O)[C@H](O)[C@@](C)(CO)[C@@H]4[C@H](O)C[C@@]3(C)[C@]1(C)CC2` was tested, and the growth was -48.3% (active). In the case of `C=CCN1C(=O)/C(=C\c2ccc3c(c2)CCC3)SC1=S`, the growth is reported as 97.1% (inactive). In the case of `CC(=O)/C(=C\c1ccc(Cl)cc1)c1ccccc1`, the growth is reported as 29.6% (inactive). With `Cc1cccc2c(Nc3ccc(NS(C)(=O)=O)cc3)c3ccc([N+](=O)[O-])cc3nc12` the growth was -11.4% (active). `CC(C)OP(=O)(O)c1ncc(-c2ccc(C(F)(F)F)cc2)c(NC2CCCCCC2)n1` was tested, and the growth was 34.6% (inactive). In the case of `COc1ccc(-c2[nH]ncc2/C=C/c2cc(C(F)(F)F)[nH]c(=O)n2)cc1`, the growth is reported as 92.6% (inactive). `CCCCCCCCCCCCCCCCCBr` was tested, and the growth was 102% (inactive). In the case of `CCOC(=O)C1=C(Nc2ccc(OC)cc2)C(N)=NC1=N`, the growth is reported as 46.6% (inactive). For `NC(N)=NS(=O)(=O)c1ccc(Nc2ccc3nnc(-c4ccncc4)n3n2)cc1`, the growth was 101% (inactive). In the case of `CC(=O)[C@H]1CC[C@H]2[C@@H]3CC[C@@H]4CC=C(C=O)C[C@]4(C)[C@H]3CC[C@]12C`, the growth is reported as 92.4% (inactive). With `COc1cc(CSc2nc3ccc(C)cc3c(=O)n2-c2ccccc2)cc(OC)c1OC` the growth was 44.7% (inactive). `Cc1ccc2c(c1)-c1cc(C)nn1-c1ccc(C#N)cc1O2` was tested, and the growth was 91.5% (inactive). For `CCNC1(NC#N)CCCCC1`, the growth was 111% (inactive). For `COCCOC(=O)NC(=O)Nc1ccc(/C(=N/O)c2ccc(Cl)cc2)cc1`, the growth was 39% (inactive). In the case of `O=C(Nc1cccc(Cl)c1)Nc1cc2ncncc2cc1OCc1cccc(F)c1`, the growth is reported as 3.47% (active). For `O=C(c1ccc(Cl)cc1)c1no[n+]([O-])c1C(=O)c1ccc(Cl)cc1`, the growth was 39.7% (inactive). In the case of `CNC(=O)c1cc(Oc2ccc(NC(=O)Nc3ccc(Cl)c(OC4CCCCC4)c3)c(F)c2)ccn1`, the growth is reported as 29.8% (inactive). In the case of `CC(C)OCc1cc(CN2CCN(c3cccc(Cl)c3)CC2)c(O)c2ncccc12`, the growth is reported as 10.1% (inactive). With `COC(=O)c1ccc(Cn2ccc(=O)[nH]c2=O)cc1` the growth was 107% (inactive). `C#CCn1c(-c2cccc(OCCCCl)c2)nc2c1c(=O)n(C)c(=O)n2C` was tested, and the growth was 76.6% (inactive). `Cc1c(C(=O)N[C@H](CO)Cc2ccccc2)[nH]c2ccc(Cl)cc2c1=O` was tested, and the growth was 101% (inactive). In the case of `Nc1ccc(Sc2ccc3c4c2cccc4c(=O)n2c4ccccc4nc32)cc1`, the growth is reported as 22.1% (inactive). With `CC(C)C[C@H](NC(=O)CCn1ccc2ccccc2c1=O)B(O)O` the growth was 28.6% (inactive). With `COc1cccc(C(=O)NNc2nc(N3CCOCC3)nc(N3CCN(C(c4ccccc4)c4ccccc4)CC3)n2)c1` the growth was 76.3% (inactive). For `CCCCCC(=O)N1c2ccccc2NC2=C(C(=O)CC(c3ccc(OC)c(OC)c3)C2)C1c1ccc(C(F)(F)F)cc1` (stereo not given), the growth was 58.3% (inactive). With `Cc1ccc(/C=C2\CN(Cc3cn(CCNc4ccnc5cc(Cl)ccc45)nn3)C/C(=C\c3ccc(C)cc3)C2=O)cc1` the growth was -16.9% (active). `O=NN(CCCl)C(=O)NCc1ccc(-c2ccc(CNC(=O)N(CCCl)N=O)cc2)cc1` was tested, and the growth was 105% (inactive). For `O=C(CSc1nnc(-c2ccc(Cl)cc2)o1)c1ccccc1`, the growth was 101% (inactive). For `O=C(CCCC(=O)N/N=C/c1cc(Cl)ccc1O)N/N=C\c1cc(Cl)ccc1O`, the growth was 23.1% (inactive). For `COc1ccc(NC(=O)c2sc3nc4c(cc3c2N)C(O)CCC4)cc1` (stereo not given), the growth was 113% (inactive). With `CCCCC(CC#N)(CCC)CCC` the growth was 102% (inactive). `COc1ccc(-c2nc3sc(-c4ccccc4)c(-c4ccccc4)n3c2/C=C/c2ccc(F)cc2)cc1` was tested, and the growth was 78.9% (inactive). For `NC1CCC(Nc2nc(NCc3ccc(-c4cccs4)nc3)c3ncn(C4CCCC4)c3n2)CC1` (stereo not given), the growth was -3.38% (active). In the case of `COc1cc([C@@H]2c3cc4c(cc3[C@H](SC(=N)N)[C@H]3COC(=O)[C@H]23)OCO4)cc(OC)c1OC`, the growth is reported as 26.3% (inactive). `O=C(O)c1cc(C(F)(F)F)cc(C(F)(F)F)c1` was tested, and the growth was 105% (inactive). For `CC1(CO)CCCC12OCCO2` (stereo not given), the growth was 102% (inactive). For `CC(Oc1ccc(Cl)cc1)c1ccccc1` (stereo not given), the growth was 125% (inactive). For `O=C(OCC1OC(n2cc(C(F)(F)F)c(=O)[nH]c2=O)CC1OC(=O)c1ccc([N+](=O)[O-])cc1)c1ccc([N+](=O)[O-])cc1` (stereo not given), the growth was 16% (inactive). In the case of `COc1cc(Cl)cc(-c2nn(-c3cccc(NC(=O)Nc4cccc(C(F)(F)F)c4)c3)cc2-c2ccncc2)c1`, the growth is reported as 5.44% (active). For `COc1ccc2oc(=O)cc(C(c3ccc[nH]3)c3ccc[nH]3)c2c1`, the growth was 17.3% (inactive).
